Source: the supplement of paper PMC7261846
± gives the uncertainty stated by the source.

Tested on: Candida albicans SNY425 biofilm
Test: biofilm OD600 with compound plus antifungal (OD600 (absorbance)); higher = more biofilm remaining
[1] = assay detail: disruption of 24-h mature biofilm (compound + antifungal for a second 24 h)
[2] = assay detail: sustained inhibition (compound + antifungal during 90-min adherence and 24-h growth)

Row | SMILES | biofilm OD600 [1] | biofilm OD600 [2]
1 | NCCc1ccc(S(=O)(=O)F)cc1 + C[C@@H]1[C@H](O)[C@@H](C)/C=C/C=C/C=C/C=C/C=C/C=C/C=C/[C@H](O[C@@H]2O[C@H](C)[C@@H](O)[C@H](N)[C@@H]2O)C[C@@H]2O[C@](O)(C[C@@H](O)C[C@@H](O)[C@H](O)CC[C@@H](O)C[C@@H](O)CC(=O)O[C@H]1C)C[C@H](O)[C@H]2C(=O)O [amphotericin B] (first compound 4 µM) | 0.303 ± 0.0047 | 0.184 ± 0.011
2 | CN1C(=O)[C@]23CC4=CC=C[C@H](O)[C@H]4N2C(=O)[C@@]1(CO)SS3 [Gliotoxin] + C[C@@H]1[C@H](O)[C@@H](C)/C=C/C=C/C=C/C=C/C=C/C=C/C=C/[C@H](O[C@@H]2O[C@H](C)[C@@H](O)[C@H](N)[C@@H]2O)C[C@@H]2O[C@](O)(C[C@@H](O)C[C@@H](O)[C@H](O)CC[C@@H](O)C[C@@H](O)CC(=O)O[C@H]1C)C[C@H](O)[C@H]2C(=O)O [amphotericin B] (first compound 1 µM) | 0.226 ± 0.0062 | 0.0908 ± 0.0077
3 | CN1C(=O)[C@]23CC4=CC=C[C@H](O)[C@H]4N2C(=O)[C@@]1(CO)SS3 [Gliotoxin] + CC[C@H](C)C[C@H](C)CCCCCCCCC(=O)N[C@H]1C[C@@H](O)[C@@H](NCCN)NC(=O)[C@@H]2[C@@H](O)CCN2C(=O)[C@H]([C@H](O)CCN)NC(=O)[C@H]([C@H](O)[C@@H](O)c2ccc(O)cc2)NC(=O)[C@@H]2C[C@@H](O)CN2C(=O)[C@H]([C@@H](C)O)NC1=O [caspofungin] (first compound 1 µM) | 0.217 ± 0.0081 | 0.0858 ± 0.0052
4 | NCCc1ccc(S(=O)(=O)F)cc1 + OC(Cn1cncn1)(Cn1cncn1)c1ccc(F)cc1F [fluconazole] (first compound 4 µM) | 0.278 ± 0.0089 | 0.109 ± 0.0077
5 | CN1C(=O)[C@]23CC4=CC=C[C@H](O)[C@H]4N2C(=O)[C@@]1(CO)SS3 [Gliotoxin] + OC(Cn1cncn1)(Cn1cncn1)c1ccc(F)cc1F [fluconazole] (first compound 1 µM) | 0.211 ± 0.0079 | 0.0782 ± 0.0052
6 | NCCc1ccc(S(=O)(=O)F)cc1 + CC[C@H](C)C[C@H](C)CCCCCCCCC(=O)N[C@H]1C[C@@H](O)[C@@H](NCCN)NC(=O)[C@@H]2[C@@H](O)CCN2C(=O)[C@H]([C@H](O)CCN)NC(=O)[C@H]([C@H](O)[C@@H](O)c2ccc(O)cc2)NC(=O)[C@@H]2C[C@@H](O)CN2C(=O)[C@H]([C@@H](C)O)NC1=O [caspofungin] (first compound 4 µM) | 0.29 ± 0.0053 | 0.172 ± 0.0053
